Active and inactive are the calls of the source.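 The calls were made as follows, unless noted: active = GFP response above 150% of the DMSO level; inconclusive = fewer than 70 events counted for a yeast strain; inactive = the rest.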
What was measured:
[1] = hit retest on RPL19A-GFP reporter strain – cell-based, S. cerevisiae, flow cytometry, cherry picks, mother/daughter gates, confirmation (AID 2270;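 active = GFP response below 50% of the DMSO control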); details: 3 h, at 10 µM, stronger effect = lower value, 100 = same GFP as DMSO wells
[2] = yeast TOR pathway reporter LAP4-GFP change – cell-based, cherry picks, flow cytometry, mother/daughter gates, confirmation (AID 2271;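 active = GFP response above 150% of the DMSO control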;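 also: ratio of sample to DMSO plate mean so 100% equals DMSO level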); details: S. cerevisiae LAP4-GFP strain, 3 h, at 10 µM, stronger effect = higher value, 100 means same as DMSO control
[3] = TOR pathway reporter MEP2-GFP, retest of hits – S. cerevisiae, flow cytometry GFP, cherry picks, confirmation (AID 2272;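 active = GFP response above 150% of the DMSO control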;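 also: ratio of well signal to plate DMSO mean so 100% equals DMSO level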); details: S. cerevisiae MEP2-GFP strain, 3 h, at 10 µM, stronger effect = higher value
[4] = yeast AGP1-GFP fluorescence change, single-dose – cell-based, flow cytometry, S. cerevisiae, cherry picks, confirmation (AID 2273);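 also: median GFP channel fluorescence over the whole cell population gate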; details: S. cerevisiae AGP1-GFP strain, 3 h, at 10 µM
[5] = TOR pathway CIT2 reporter hit retest – S. cerevisiae, GFP fusion, cherry picks, mother/daughter gates, confirmation (AID 2274); details: S. cerevisiae CIT2-GFP strain, flow cytometry, 3 h, at 10 µM, stronger effect = higher value
[6] = measured here: daughter cell gate
[7] = measured here: mother cell gate
[8] = measured here: mother cell gate response

| SMILES | GFP response vs DMSO [1] | GFP response vs DMSO [1, 6] | GFP response relative to DMSO [2] | GFP response vs DMSO [3] | GFP response, % of DMSO [4] | GFP response, % of DMSO [5] | GFP response vs DMSO [1, 7] | GFP response relative to DMSO [2, 8] | GFP response relative to DMSO ([2]; measured here: daughter cell gate response) | GFP response, % of DMSO [5, 6] | GFP response, % of DMSO [5, 7] |
| --- | --- | --- | --- | --- | --- | --- | --- | --- | --- | --- | --- |
| CCCc1nn(C)c2c1C(c1cccnc1)C(C#N)=C(N)O2 (stereo not given) | 101% (inactive) | 106% | 97.4% (inactive) | 97.8% (inactive) | 98.3% (inactive) | 111% (inactive) | – | – | – | – | – |
| Cc1ccc(NC(=O)c2ccc(Cl)c(N3C(=O)C=CC3=O)c2)cc1 | 86.1% (inactive) | – | 217% (active) | 129% (inactive) | 97.1% (inactive) | 84.9% (inactive) | 69.8% | 186% | – | – | – |
| CCC(=O)Nc1ccc(NC(=O)c2cc3ccccc3o2)c(OC)c1 | 100% (inactive) | – | 94.4% (inactive) | 101% (inactive) | 100% (inactive) | 94.4% (inactive) | – | 96.2% | 95.9% | 95.6% | 88.2% |
| COc1ccc(C2C3=C(CCCC3=O)N(CC(=O)O)C3=C2C(=O)CCC3)cc1Cl | 102% (inactive) | 99% | 93.8% (inactive) | 100% (inactive) | 104% (inactive) | 111% (inactive) | 98.5% | – | – | 111% | 111% |
| C/C(=N\NC(=O)c1ccc(Cl)c(Cl)c1)c1ccccn1 | 104% (inactive) | 96.4% | 269% (active) | 118% (inactive) | 127% (inactive) | 114% (inactive) | 88.5% | – | – | 97.6% | 99.3% |

Reference: PubChem BioAssay
